The values below come from PubChem BioAssay AID1851 (National Center for Advancing Translational Sciences (NCATS), 2009).

SMILES strings stand for the structures. “And” between values parts separate entries of the source, which are not always exact repeats. Equal values may be shown once. About 4,000 (25%) of roughly 16,000 compounds were called active. About 26% were inconclusive and are not listed. Calls follow the shape of the dose curve; as a rule, active = well fitted curve in the direction sought with a large enough effect; inconclusive = small, poorly fitted or top-dose-only effect, or effect the other way; inactive = no such curve, though single readings can be large or run the other way. Only a sample is shown.

A word on the AC50: it is the concentration giving half of the maximal activity seen.
% is scaled to controls: 0 for no effect and ±100 for the full control effect.

The target of this experiment is Cytochrome P450 2C9 (Homo sapiens) (UniProt P11712). Put plainly: Cytochrome panel assay with activity outcomes. Particulars: recombinant CYP, pro-luciferin dealkylation, luminescence, p450-cyp2c9; series mostly up to 57.1 µM.
Sequence of Cytochrome P450 2C9 (Homo sapiens) (P11712 whole entry, looked up): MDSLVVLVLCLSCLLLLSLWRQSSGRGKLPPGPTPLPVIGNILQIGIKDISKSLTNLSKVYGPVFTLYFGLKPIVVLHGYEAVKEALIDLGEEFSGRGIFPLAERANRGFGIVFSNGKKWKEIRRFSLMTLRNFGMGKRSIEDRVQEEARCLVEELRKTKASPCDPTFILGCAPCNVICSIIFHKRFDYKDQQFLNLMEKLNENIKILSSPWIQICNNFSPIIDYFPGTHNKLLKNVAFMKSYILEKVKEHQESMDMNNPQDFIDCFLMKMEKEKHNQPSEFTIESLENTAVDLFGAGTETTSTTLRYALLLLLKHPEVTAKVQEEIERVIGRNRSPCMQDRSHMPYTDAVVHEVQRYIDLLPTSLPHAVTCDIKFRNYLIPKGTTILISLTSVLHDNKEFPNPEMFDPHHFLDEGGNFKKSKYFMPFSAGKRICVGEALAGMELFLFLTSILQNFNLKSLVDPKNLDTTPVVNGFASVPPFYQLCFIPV
`CCOC(=O)N1CCC(NC(=O)CS(=O)(=O)Cc2nc(-c3cccc(OC)c3)oc2C)CC1`: the concentration at half-maximal activity (AC50) was 25.1 µM (active).
On the same count and under the same terms, as for `COCC(=O)N/N=C/c1ccc(Sc2nc3ccccc3s2)o1`, the entry is “inactive”; as for `COc1ccc(C2CC(=O)c3cnc(Nc4cc(C)cc(C)c4)nc3C2)cc1` (centres undefined), 10 µM (active).
The same measure, in the same setting: the entry for `Cc1ncc([N+](=O)[O-])n1CCO` is “inactive”.
On the same count and under the same terms, the entry for `OC(COCC1COc2ccccc2O1)CN1CCc2ccccc2C1` (centres undefined) is “inactive”.
As for `Cc1nc2cnc(N(C)C)nc2n(CCC#N)c1=O`, the AC50 entry is “inactive”.
The same measure, in the same setting: the entry for `O=c1[nH]c(=O)n([C@@H]2C[C@H](O)[C@H](CO)O2)cc1C(F)(F)F` is “inactive”; for `COc1ccc(C(C)=O)c(OC(=O)c2ccco2)c1` it is “inactive”.
On the same count and under the same terms, as for `COc1ccc(Oc2ncc3nc(CCc4ccccc4)c(=O)n(CCC#N)c3n2)cc1`, the figure is 10 µM (active); as for `C[N+](C)(CCCOc1ccccc1)c1ccccc1`, “inactive”.
Regarding `CCc1c(C)nc2ncnn2c1NCCc1ccc(OC)cc1`, the AC50 was 1.58 µM (active).
`Cc1ccc(COc2coc(CO)cc2=O)cc1`: the AC50 entry is “inactive”.
On the same count and under the same terms, the figure for `COc1ccc(-c2nc3cnc(Oc4cccc(Cl)c4)nc3n(C[C@H]3CCCO3)c2=O)cc1` is 5.01 µM (active).
Consider `Cc1ccccc1NS(=O)(=O)c1ccc2[nH]cc(C(=O)N(C)Cc3ccco3)c(=O)c2c1`, for which the AC50 is 12.6 µM (active).
Still for that read-out and setting: the entry for `CC1(C)C(=O)C(c2ccccc2)=C2CN3C(=O)N(CCc4ccccc4)C(=O)C3(Cc3ccc(C(F)(F)F)cc3)C=C21` (centres undefined) is “inactive”.
The same measure, in the same setting: the entry for `COC(=O)c1[nH]c2ccc(Br)cc2c1NC(=O)CN1CCN(C2CCCCC2)CC1` is “inactive”; for `CC(C)c1ccc(Cn2ccc3c4c(N)nc(NC5CC5)nc4ccc32)cc1` it is “inactive”; for `O=[N+]([O-])c1ccc(/C=N/n2c(COc3ccccc3)n[nH]c2=S)cc1` it is 2.82 µM (active).
Turning to `CO[C@H]1COC(=O)[C@@H](CCSC)NC(=O)C/C=C\[C@@H](C)[C@H](OC)COC(=O)[C@@H](OCc2ccccc2)/C=C\[C@@H]1C`, the activity, negative = inhibition was 19.4% [at 11.4 µM] (inactive).
On to `C=CCN(CC=C)CC(O)Cn1c2ccccc2c2ccccc21` (centres undefined), for which the AC50 is 14.1 µM (active).
Turning to `CC(=O)[C@H]([C@@H](c1ccccc1)N1CCOCC1)N1CCOCC1`, the activity, negative = inhibition is -15.9% [at 11.4 µM] (inactive).
Consider `Cc1ccccc1C(=O)Oc1ccc(Br)cc1C(=S)N1CCCC1`, for which the AC50 was 11.2 µM (active).
With `CN1CCN(c2ccnc(-c3cccc(NS(C)(=O)=O)c3)n2)CC1`, the activity, negative = inhibition was -3.66% [at 2.29 µM] (inactive).
Take `CCN1C(=O)[C@H]2[C@H]3[C@H](O)[C@H](O)C/C(=N/OCC[C@H]4C=C[C@H](OC(C)=O)[C@@H](COC(C)=O)O4)[C@@H]3CC[C@@H]2C1=O`: the activity, negative = inhibition is -15% [at 11.4 µM] (inactive).
For `C/C(=N\N1CCN(C2c3ccccc3-c3ccccc32)CC1)c1cccnc1`, the AC50 was 0.562 µM (active).
Turning to `C[C@@H](c1ccccc1)N1C(=O)[C@H]2[C@@H]3[C@H](O)C=CC(=O)[C@H]3CC[C@H]2C1=O`, the activity, negative = inhibition was 3.06% [at 11.4 µM] (inactive).
Regarding `COc1ccc2nccc(SCC(=O)O)c2c1`, the activity, negative = inhibition is -6.85% [at 11.4 µM] (inactive).
Turning to `CN(Cc1ccco1)c1nc(-c2cccnc2)nc2ccccc12`, the activity, negative = inhibition was -8.92% [at 2.29 µM] (inactive).
Turning to `COc1ccc(/C=C2\OC(=O)c3c(OC)cccc32)cc1OC`, the AC50 result is “inactive”.
On the same count and under the same terms, as for `CCNc1ncc2nc(-c3cc(F)cc(F)c3)c(=O)n(C[C@H]3CCCO3)c2n1`, the entry is “inactive”.
Same read-out and setting: the figure for `CC1=C/C(=N/O)C([C@H]2C=C(C)CC(C)(C)[C@@H]2O)C(C)(C)C1` (some centres undefined) is 2.51 µM (active).
On the same count and under the same terms, as for `CC(=O)N1CCC[C@@]2(CCN(Cc3nccs3)C2)C1`, the entry is “inactive”.
On to `CC(C)(C)N1C(=O)[C@H]2[C@@H]3[C@H](O)[C@H](O)CC(=O)[C@H]3CC[C@H]2C1=O`, for which the activity, negative = inhibition is 6.8% [at 11.4 µM] (inactive) and 2.7% [at 11.4 µM] (inactive).
On the same count and under the same terms, the figure for `CN(C)Cc1cc(C(C)(C)C)ccc1-c1ccc(C(C)(C)C)cc1CN(C)C` is 12.6% [at 11.4 µM] (inactive).
On the same count and under the same terms, the figure for `O=C(O)c1c2c(c(O)c3c1CN(C1CCCCC1)CO3)OCN(C1CCCCC1)C2` is -1.96% [at 11.4 µM] (inactive); for `COc1ccccc1-c1cncnc1NCc1cccc(C)c1` it is -10.6% [at 2.29 µM] (inactive).
As for `O=c1c(-c2cc(F)cc(F)c2)nc2cnc(N3CCOCC3)nc2n1C1CC1`, the AC50 entry was “inactive”.
The same measure, in the same setting: as for `COc1ccc(COc2ccsc2C(=O)Nc2ccc(Cl)c(Cl)c2)cc1`, the figure is 2.82 µM (active); as for `O=C1C(SCCO)=C(SCCO)C(=O)c2ccccc21`, 5.01 µM (active); as for `CCOC(=O)c1cc2c(C(F)(F)F)cc(-c3ccccc3)nc2o1`, 2.24 µM (active).
Same read-out and setting: the figure for `COc1ccc(N(CC(=O)NN=C2CCCC2)S(=O)(=O)c2ccccc2)cc1` is 10 µM (active).
In the case of `COC(=O)[C@H]1C[C@@H]1[C@H](NC(=O)OCc1ccccc1)c1ccccc1`, the AC50 was 15.8 µM (active).
Same read-out and setting: the figure for `Cn1c(=O)c2c(n(Cc3ccccc3)c1=O)NC(=O)C2CC(=O)NCc1cccc(Cl)c1` (centres undefined) is 12.6 µM (active); for `Cc1cccc(C)c1OC[C@@H](N)C(C)C` it is “inactive”.
On the same count and under the same terms, the entry for `Cc1cccc(C(=O)NNC(=O)C2CCCO2)c1` (centres undefined) is “inactive”; for `Cn1cc(-c2nc3cnc(Oc4ccccc4)nc3n(Cc3cccs3)c2=O)c2ccccc21` it is “inactive”.
Still for that read-out and setting: as for `NCCS(=O)O`, the entry is “inactive”.
For `CCCC[C@]1(C2CCCC2)Cc2cc(OCC(=O)O)c(Cl)c(Cl)c2C1=O`, the AC50 is 2.51 µM (active).
Still for that read-out and setting: as for `COc1ccc(C(=O)N2CCC3(CCCN(CC(C)C)C3)CC2)cc1`, the entry is “inactive”; as for `CCC[C@@H]1C[C@@]1(CCC)C(NS(=O)(=O)c1cccc2cccnc12)c1ccc(Cl)cc1` (some centres undefined), 7.94 µM (active).
In the case of `CC(C)(C)c1ccc(C2CC2C(=O)N/N=C\c2cc3ccccc3nc2Cl)cc1` (centres undefined), the concentration at half-maximal activity (AC50) was 3.55 µM (active).
Take `Cc1cnc2cc(Cl)ccc2c1SCC(=O)O`: the activity, negative = inhibition is 3.69% [at 11.4 µM] (inactive).
For the compound `O=C(Nc1cccc(C(F)(F)F)c1)c1ccc(Cn2cc(Br)cn2)o1`, the AC50 is 8.91 µM (active).
Same read-out and setting: the entry for `COc1ccc(C2=NOC(C(=O)NCCN3CCOCC3)C2)cc1` (centres undefined) is “inactive”.
